FBW7 activator = activators of human E3 ligase FBW7. Q969H0. AlphaScreen FBW7–phospho-cyclin E peptide binding, activator screen. normalized activity (activation), % at 26.1 µM. 0.13% of 650,000 active; in the data active = normalized activity above about 1.9%;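 also: purified mutant Fbw7 with reduced substrate affinity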
GPR151 activ = activators of human GPR151; PathHunter beta-arrestin GPR151 cells, luminescence; AID 1508602; 1% of 650,000 active; activation, % at 11.2 µM; in the data active = activation above about 4.9%;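 also: 0% = median of compound wells and 100% = cells with positive control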
Target sequence (Q8TDV0 whole entry, looked up): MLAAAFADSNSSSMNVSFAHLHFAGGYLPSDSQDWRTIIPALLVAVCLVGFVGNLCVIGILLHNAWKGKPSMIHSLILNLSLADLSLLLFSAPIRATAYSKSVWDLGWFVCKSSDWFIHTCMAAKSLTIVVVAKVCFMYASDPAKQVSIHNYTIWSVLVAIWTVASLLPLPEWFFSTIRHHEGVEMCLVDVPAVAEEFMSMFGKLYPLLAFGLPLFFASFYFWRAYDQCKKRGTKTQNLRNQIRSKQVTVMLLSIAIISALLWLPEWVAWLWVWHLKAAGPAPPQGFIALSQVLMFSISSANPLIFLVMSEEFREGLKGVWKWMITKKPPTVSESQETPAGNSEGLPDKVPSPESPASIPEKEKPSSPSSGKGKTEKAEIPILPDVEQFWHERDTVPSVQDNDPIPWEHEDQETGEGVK
MITF inh = inhibitors of human MITF | AID 1259374 | AlphaScreen MITF homodimerization, bead proximity signal | O75030 | 0.91% of 650,000 active | inhibition, % at 2.6 µM; in the data active = inhibition above about 50%;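 also: 0% = vehicle wells with protein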
TEAD-YAP inh = TEAD-YAP interaction inhibition; HEK-TIYL cells, TEAD-Gal4/YAP UAS-luciferase luminescence; inhibition, % at 9.12 µM; 1.4% of 640,000 active; AID 1259422; in the data active = inhibition above about 32%;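 also: 0% = median of test compound wells and 100% = reference inhibitor wells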
GPR151 conf act = human GPR151 activation, confirmation screen; shares compounds with GPR151 activ; GPR151 PathHunter beta-arrestin cells, luminescence, 90 min; % of EA-reagent control over plate median; activation, % at 11.2 µM; 6,700 tested, under 10 active; AID 1508609;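 active = mean percent activation across replicates above the confirmation screen cutoff of 4.91%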
GPR119 ag = GPR119 activation, counter-screen for GPR151 activators. 0.3% of 6,700 active. GPR119 PathHunter beta-arrestin cells, luminescence, 90 min; 0 = compound-well median, 100 = enzyme-acceptor control. shares compounds with GPR151 activ. activation, % at 11.2 µM;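 active = mean percent activation in the counterscreen above 29.09%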;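 also: counterscreen on off-target GPR119 to flag nonselective hits from the GPR151 activator screen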
Numbers without * were called inactive; nt = no result given. Sampled rows, rich in hits. Any-hit rate of the full collection: about 3.5%.

SMILES	FBW7 activator	GPR151 activ	MITF inh	TEAD-YAP inh	GPR151 conf act	GPR119 ag
Cc1nc(C(=O)N2CCC3(CC2)NC(=O)c2ccccc2N3)cc2c1[nH]c1ccccc12	0	1	14	13	nt	nt
CC1(C)NC(=O)N(CC(O)COc2ccc3ccccc3c2Br)C1=O (centres undefined)	0	3	-5	-13	nt	nt
CCOc1cc(C(=O)O)cc(I)c1OCc1ccccc1	0	9.2*	-1	8	0	7
CCOC(=O)c1sc(C)c2c1NC(c1ccc([N+](=O)[O-])cc1)N(Cc1ccccc1)C2=O (centres undefined)	0	0	-7	-9	nt	nt
O=C(O)CCC(=O)Nc1cccc(-c2nnc(-c3ccccc3)o2)c1	0	5.0*	3	-6	-1	-11
NC(=O)CN1CCN(S(=O)(=O)c2cc(Cl)ccc2Cl)CC1	0	1	0	3	nt	nt
CC(C)C(=O)OCCN1C(=O)c2cccc3c(N4CCCCC4)ccc(c23)C1=O	0	2	-2	-3	nt	nt
O=C(CCc1nnc(Cc2c[nH]c3ccccc23)o1)N1CCCCC1CCc1ccccn1 (centres undefined)	0	0	-3	-5	nt	nt
CC1(C)CC(NC(=O)COc2ccccc2)CC(C)(CNC(=O)COc2ccccc2)C1 (centres undefined)	0	5.4*	9	6	0	2
CC1(C)NC(=O)N(CCOCCOc2ccc3ccccc3c2Br)C1=O	0	5.5*	-5	-32	0	-10
COc1cccc(N2C(=O)CC(N3CCN(c4ccccn4)CC3)C2=O)c1 (centres undefined)	0	5.1*	3	0	0	-6
O=C(Cn1c(=O)n(Cc2cccs2)c(=O)c2cccnc21)Nc1ccccc1	0	3	-2	-15	nt	nt
N#Cc1cccc(S(=O)(=O)NCCc2ccc(F)cc2)c1	0	0	-2	5	nt	nt
O=C(Nc1ccc(N2CCOCC2)cc1)c1cccc(-n2nccc2NC(=O)c2ccncc2)c1	0	2	3	7	nt	nt
CC(C)C(=O)OCCN1C(=O)c2cccc3c(N4CCOCC4)ccc(c23)C1=O	0	6.6*	0	-5	0	12
N#CCOc1ccccc1/C=C1\C(=O)NN(c2ccc(Cl)c(Cl)c2)C1=O	0	1	20	-5	nt	nt
COc1ccc(C2C(C(=O)OCC(C)C)=C(C)NC3=C2C(=O)CC(c2ccc(Cl)cc2)C3)cc1 (centres undefined)	1	5.5*	-13	6	1	4
CCCCCn1c(=O)[nH]c2ccccc21	0	2	-2	-6	nt	nt
O=C(NC1CCCC1)C(c1ccco1)N(Cc1cccs1)C(=O)c1ccco1 (centres undefined)	0	1	8	-5	nt	nt
O=C(NCc1cccc(C(F)(F)F)c1)c1cc2cnccc2nc1C(F)(F)F	0	0	-7	0	nt	nt
CC(C)c1nc2ccccc2c2nn(CC(=O)N3CCN(C(=O)c4ccco4)CC3)c(=O)n12	0	15*	-7	10	0	4
CCOc1cc(C2C(C(C)=O)=C(O)C(=O)N2CC(OC)OC)ccc1O (centres undefined)	0	-1	-1	2	nt	nt
CCn1cc(Br)c(C(=O)Nc2cccc(SC)c2)n1	0	6.4*	-2	-25	0	-7
Cc1ccc(NC(=O)c2ccc(CNc3c(N4CCOCC4)c(=O)c3=O)cc2)cc1F	0	5.0*	1	-7	0	-9
Cc1ccc2cc(CN(CC3CCCO3)C(=O)C3CCC3)c3nnnn3c2c1 (centres undefined)	0	8.4*	4	12	4	8
SMILES	FBW7 activator	GPR151 activ	MITF inh	TEAD-YAP inh	GPR151 conf act	GPR119 ag
CCOC(=O)N1CCN(Cc2cc(=O)oc3ccc(OC)cc23)CC1	0	14*	12	-23	0	1
CCn1nc(-c2ccc(Cl)cc2)c2c(=O)n(C)c(=O)[nH]c21	0	0	6	3	nt	nt
CCS(=O)(=O)N(Cc1cccc(OCCN2CCCCC2)c1)C1CC1	0	1	7	-3	nt	nt
CCOC(=O)c1c(C)oc2ccc(N(C(=O)c3ccc(C)cc3)S(=O)(=O)c3ccc(C)cc3)cc12	0	5.0*	5	-7	1	-3
CNC(=O)/C(=C/c1ccco1)NC(=O)c1ccc(C)cc1	0	1	2	12	nt	nt
Cc1nnc(SCC(=O)N2CCc3ccccc3C2)[nH]c1=O	0	10*	-14	-10	0	8
COc1cccc(N2C(=O)CC(SC(N)=Nc3ccccc3)C2=O)c1 (centres undefined)	0	10.0*	-4	-3	0	-3
Nc1ccc2nc(SCC(=O)c3ccc(Cl)cc3)sc2c1	0	6.6*	14	-4	0	-2
CCNC(=O)CN(c1cc(C(F)(F)F)ccc1Cl)S(C)(=O)=O	0	0	11	1	nt	nt
FC(F)(F)c1cccc(CNc2ncnc3nc(Nc4ccc(N5CCOCC5)cc4)[nH]c23)c1	0	7.1*	2	7	0	-5
CC1=CCC2C(=O)N(C(C)c3ccccc3)C(=O)C2C1 (centres undefined)	0	7.5*	-7	1	-1	-7
COC(=O)COc1ccc(NC(=O)COc2cccc(C)c2)cc1	1	-1	10	1	nt	nt
O=C(Cc1ccccc1)Nc1cccc(-c2nnc(-c3cccc(NC(=O)Cc4ccccc4)c3)o2)c1	0	1	-8	-5	nt	nt
O=C(Oc1ccccc1[N+](=O)[O-])c1ccc(F)cc1	0	5.9*	9	6	1	-12
COC(=O)c1nsc(Cl)c1Cl	0	6.8*	10	8	0	-8
COc1ccc(CNS(=O)(=O)c2ccc(C3CNC(=O)C3)cc2)cc1 (centres undefined)	1	0	9	12	nt	nt
CN(Cc1ccccc1)S(=O)(=O)c1ccc2[nH]cc(C(=O)O)c(=O)c2c1	0	0	11	2	nt	nt
CC1(C)CC(N(Cc2cccs2)C(=O)c2ccco2)CCO1 (centres undefined)	0	9.3*	15	-4	-2	-16
O=C(COc1ccccc1)Nc1nnc(-c2ccccc2)o1	0	6.0*	13	-5	-1	-3
S=C(NCc1ccccn1)Nc1cccc(Cl)c1	0	10.0*	-2	-41	1	9
CN1C(=O)OC2(C)CCc3ccccc3C12C (centres undefined)	0	5.0*	-10	5	0	8
COc1cc(C#N)ccc1OCC(=O)NC(C)c1ccc(F)cc1 (centres undefined)	0	1	2	2	nt	nt
COc1ccc(O)c(C2NC(C)(C(=O)O)C3C(=O)N(c4ccccc4OC)C(=O)C23)c1 (centres undefined)	0	5.1*	0	-7	1	4
COc1ccc(OC)c(C(=O)c2oc3ccc(Cl)cc3c2N)c1	0	6.3*	-5	50*	-1	0
COc1ccc2oc(=O)cc(CN3CCCCC3)c2c1	0	0	10	5	nt	nt
[O-]/[N+](=C\c1ccncc1)c1ccc(Cl)cc1	0	5.2*	-1	5	2	13

Screening data: PubChem BioAssay, The Scripps Research Institute Molecular Screening Center
